Laboratory results reported in the supplement of paper PMC3334620.
The full ranking holds about 33,000 sequences; the median of “E-score (-0.5 to 0.5)” is about -0.015, and the highest 2% start at about 0.3. The sample as a whole holds a higher share of the highest values than the screen did.

Target: T1, Abf1 (UniProt P14164)
T1 sequence: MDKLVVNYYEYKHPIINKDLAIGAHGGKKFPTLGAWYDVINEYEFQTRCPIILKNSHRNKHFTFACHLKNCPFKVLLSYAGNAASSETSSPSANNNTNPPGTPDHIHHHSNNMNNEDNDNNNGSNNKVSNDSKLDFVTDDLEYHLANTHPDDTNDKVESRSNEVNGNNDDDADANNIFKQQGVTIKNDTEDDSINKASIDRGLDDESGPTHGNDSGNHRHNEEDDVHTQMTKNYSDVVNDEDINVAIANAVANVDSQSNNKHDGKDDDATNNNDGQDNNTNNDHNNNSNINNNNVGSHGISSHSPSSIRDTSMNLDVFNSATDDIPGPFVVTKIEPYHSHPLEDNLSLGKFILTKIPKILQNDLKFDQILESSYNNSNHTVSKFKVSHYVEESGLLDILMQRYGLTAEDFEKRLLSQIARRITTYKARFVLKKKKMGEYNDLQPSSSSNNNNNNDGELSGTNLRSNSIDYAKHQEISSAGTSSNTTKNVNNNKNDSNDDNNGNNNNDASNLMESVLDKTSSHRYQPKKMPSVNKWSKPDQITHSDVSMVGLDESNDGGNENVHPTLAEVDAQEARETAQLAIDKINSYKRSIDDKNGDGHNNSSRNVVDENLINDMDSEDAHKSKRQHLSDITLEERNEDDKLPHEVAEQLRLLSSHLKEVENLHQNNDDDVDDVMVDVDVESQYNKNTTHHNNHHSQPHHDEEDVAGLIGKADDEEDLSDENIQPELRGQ
Test: PBM E-score (8-mer binding enrichment) (E-score (-0.5 to 0.5)); higher = stronger / more preferred TF binding
Settings: protein concentration: 200 nM; construct: GST-full length
In short: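 The E-score, a modified Wilcoxon-Mann-Whitney statistic, was computed by the Universal PBM Analysis Suite for every ungapped eight-base word pooled with its reverse complement. Scans behind it were normalised with masliner after bound GST-tagged yeast transcription factors were detected with fluorescent anti-GST. The proteins, at about 100-200 nM, had been applied to universal all-10-mer Agilent arrays made double-stranded by primer extension.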

**Q.** How did the “PBM E-score” value turn out when CGTCCAGC was run?
**A.** The value was -0.0241.

**Q.** With AACCGTCG as the sequence, how does the “PBM E-score” value read?
**A.** Its value is 0.298.

**Q.** TACGACAA was tested. Which “PBM E-score” value did it give?
**A.** Its value is 0.298.

**Q.** Which “PBM E-score” value does the source give for ACCGTATC here?
**A.** The value was 0.225.

**Q.** For CATGTCAC, which “PBM E-score” value is on record?
**A.** Its value is 0.383.

**Q.** With CATGTAAG as the sequence, how does the “PBM E-score” value read?
**A.** The value was -0.112.

**Q.** With ACGGCGAA as the sequence, how does the “PBM E-score” value read?
**A.** Its value is 0.343.

**Q.** For CACGGGTC, which “PBM E-score” value is on record?
**A.** The value was -0.0483.

**Q.** TAAGATCA was tested. Which “PBM E-score” value did it give?
**A.** The value was 0.314.

**Q.** For GCGTAAAA, which “PBM E-score” value is on record?
**A.** The value was 0.103.

**Q.** Which “PBM E-score” value does the source give for ATTTATCC here?
**A.** Its value is 0.317.

**Q.** For AGATGCCC, which “PBM E-score” value is on record?
**A.** The value was -0.144.

**Q.** With GCGTCACA as the sequence, how does the “PBM E-score” value read?
**A.** Its value is 0.02.

**Q.** How did the “PBM E-score” value turn out when ACGCACAC was run?
**A.** Its value is 0.0964.

**Q.** Which “PBM E-score” value does the source give for GTGACATA here?
**A.** Its value is 0.43.

**Q.** GTTACGAA was tested. Which “PBM E-score” value did it give?
**A.** Its value is 0.208.

**Q.** How did the “PBM E-score” value turn out when CATATCAC was run?
**A.** Its value is 0.389.

**Q.** For CGTTATAG, which “PBM E-score” value is on record?
**A.** Its value is 0.105.

**Q.** ATCAGGGA was tested. Which “PBM E-score” value did it give?
**A.** Its value is -0.0561.

**Q.** ATTATGTC was tested. Which “PBM E-score” value did it give?
**A.** Its value is 0.303.

**Q.** For GGATGTCA, which “PBM E-score” value is on record?
**A.** Its value is 0.171.

**Q.** For AGGCTCTA, which “PBM E-score” value is on record?
**A.** The value was -0.247.

**Q.** For AAATATCA, which “PBM E-score” value is on record?
**A.** The value was 0.376.

**Q.** Which “PBM E-score” value does the source give for AATCATCG here?
**A.** Its value is 0.179.

**Q.** With CCACGATA as the sequence, how does the “PBM E-score” value read?
**A.** The value was 0.143.

**Q.** TAATGAAA was tested. Which “PBM E-score” value did it give?
**A.** Its value is 0.12.

**Q.** How did the “PBM E-score” value turn out when ACTGATCT was run?
**A.** Its value is 0.0694.

**Q.** With TGTACTAA as the sequence, how does the “PBM E-score” value read?
**A.** The value was 0.0702.

**Q.** How did the “PBM E-score” value turn out when AAATCGTC was run?
**A.** The value was 0.347.

**Q.** How did the “PBM E-score” value turn out when GATACGGA was run?
**A.** The value was 0.279.

**Q.** For CGTACCGA, which “PBM E-score” value is on record?
**A.** Its value is 0.232.

**Q.** Which “PBM E-score” value does the source give for AATGTTGC here?
**A.** Its value is 0.00562.

**Q.** For AATAACGC, which “PBM E-score” value is on record?
**A.** The value was -0.118.

**Q.** With CAGACAAC as the sequence, how does the “PBM E-score” value read?
**A.** The value was -0.0277.

**Q.** For CCGTATCA, which “PBM E-score” value is on record?
**A.** The value was 0.28.

**Q.** For AATTCGTC, which “PBM E-score” value is on record?
**A.** Its value is 0.315.

**Q.** Which “PBM E-score” value does the source give for CATGGAGG here?
**A.** Its value is -0.286.

**Q.** AGAGTGAA was tested. Which “PBM E-score” value did it give?
**A.** Its value is -0.0316.

**Q.** CTGATGAA was tested. Which “PBM E-score” value did it give?
**A.** Its value is 0.0318.

**Q.** CCCCTGGA was tested. Which “PBM E-score” value did it give?
**A.** The value was -0.17.

**Q.** For GGGCTCTA, which “PBM E-score” value is on record?
**A.** Its value is -0.22.

**Q.** Which “PBM E-score” value does the source give for CTACACGA here?
**A.** The value was 0.247.

**Q.** With ACGAAACT as the sequence, how does the “PBM E-score” value read?
**A.** The value was 0.336.

**Q.** For GAGTAAAC, which “PBM E-score” value is on record?
**A.** The value was -0.0509.

**Q.** For AGCAGGCA, which “PBM E-score” value is on record?
**A.** Its value is -0.114.

**Q.** For ACGACCAC, which “PBM E-score” value is on record?
**A.** Its value is 0.131.

**Q.** Which “PBM E-score” value does the source give for GGATATAA here?
**A.** Its value is 0.298.

**Q.** For TGTGCACA, which “PBM E-score” value is on record?
**A.** The value was 0.0303.

**Q.** For GCTGGGTA, which “PBM E-score” value is on record?
**A.** The value was -0.0116.

**Q.** Which “PBM E-score” value does the source give for GAGAGGCA here?
**A.** Its value is -0.176.

**Q.** With TGGTGACA as the sequence, how does the “PBM E-score” value read?
**A.** The value was 0.357.

**Q.** AGGACATG was tested. Which “PBM E-score” value did it give?
**A.** Its value is -0.0301.

**Q.** GTGACGCA was tested. Which “PBM E-score” value did it give?
**A.** Its value is 0.103.

**Q.** Which “PBM E-score” value does the source give for GGGTTTGA here?
**A.** The value was 0.121.

**Q.** Which “PBM E-score” value does the source give for ATTAGTGA here?
**A.** Its value is 0.365.

**Q.** How did the “PBM E-score” value turn out when CTCTTGTC was run?
**A.** The value was 0.024.

**Q.** Which “PBM E-score” value does the source give for AATAGTAC here?
**A.** Its value is 0.132.

**Q.** AGAATTTG was tested. Which “PBM E-score” value did it give?
**A.** The value was -0.0116.

**Q.** AGGTTTGA was tested. Which “PBM E-score” value did it give?
**A.** Its value is -0.188.

**Q.** For ACAGTCGC, which “PBM E-score” value is on record?
**A.** Its value is -0.0877.

**Q.** For AGACGAAG, which “PBM E-score” value is on record?
**A.** The value was 0.135.

**Q.** For ACGGTATC, which “PBM E-score” value is on record?
**A.** The value was 0.182.

**Q.** With GGAGTGAC as the sequence, how does the “PBM E-score” value read?
**A.** Its value is 0.333.

**Q.** CTATGTCC was tested. Which “PBM E-score” value did it give?
**A.** Its value is -0.022.

**Q.** Which “PBM E-score” value does the source give for AATTCGTG here?
**A.** The value was 0.224.

**Q.** TCTCGTAA was tested. Which “PBM E-score” value did it give?
**A.** Its value is 0.306.

**Q.** How did the “PBM E-score” value turn out when GTGACGAA was run?
**A.** Its value is 0.315.

**Q.** For AGCACTTC, which “PBM E-score” value is on record?
**A.** Its value is 0.0874.

**Q.** With GTAGATAC as the sequence, how does the “PBM E-score” value read?
**A.** Its value is 0.0486.

**Q.** Which “PBM E-score” value does the source give for AAAATCCC here?
**A.** Its value is -0.0966.

**Q.** Which “PBM E-score” value does the source give for ACGCTGAT here?
**A.** The value was 0.0221.

**Q.** GAACAGCC was tested. Which “PBM E-score” value did it give?
**A.** The value was -0.195.

**Q.** For CACGTACA, which “PBM E-score” value is on record?
**A.** The value was 0.0758.

**Q.** For CGTCCATC, which “PBM E-score” value is on record?
**A.** Its value is 0.0706.

**Q.** Which “PBM E-score” value does the source give for ATAACGGG here?
**A.** The value was 0.0588.

**Q.** CCCGTACA was tested. Which “PBM E-score” value did it give?
**A.** The value was 0.263.

**Q.** For CGTCTCTC, which “PBM E-score” value is on record?
**A.** The value was 0.162.

**Q.** How did the “PBM E-score” value turn out when AGCAGATG was run?
**A.** The value was -0.0843.

**Q.** How did the “PBM E-score” value turn out when ACGTATAG was run?
**A.** Its value is 0.186.

**Q.** How did the “PBM E-score” value turn out when GCAAAAAC was run?
**A.** Its value is 0.0419.

**Q.** How did the “PBM E-score” value turn out when TAGTGAGA was run?
**A.** The value was 0.0964.

**Q.** With ACTAAGTG as the sequence, how does the “PBM E-score” value read?
**A.** Its value is 0.108.

**Q.** CACGAAGA was tested. Which “PBM E-score” value did it give?
**A.** Its value is 0.316.

**Q.** For CCCCGCGG, which “PBM E-score” value is on record?
**A.** The value was -0.255.

**Q.** Which “PBM E-score” value does the source give for AACTCTAT here?
**A.** Its value is -0.096.

**Q.** Which “PBM E-score” value does the source give for ACATCACA here?
**A.** The value was 0.183.

**Q.** With GGTATATA as the sequence, how does the “PBM E-score” value read?
**A.** Its value is 0.161.
